PubChem BioAssay (NCATS)
Inconclusive results are not listed. Where a call stands in place of a potency, no number is given. The source made the active and inactive calls. The call rests on the fitted dose curve; in most records, active means well fitted inhibition curve with a large enough effect; inconclusive means small, poorly fitted or top-dose-only effect; inactive means flat fitted curve, though single readings scatter.

tested on: P94_40; assay: qHTS profiling for inhibitors of Plasmodium falciparum proliferation (AID 504749); further: nearly all actives have a fitted effect of over 60% in size; settings: P. falciparum in erythrocytes, SYBR Green DNA, 72 h; series mostly up to 28.7 µM
Outline: (§1)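 In a 72 h erythrocytic culture (37 C, humidified, 5% CO2) at 2.5% hematocrit and 0.3% starting parasitemia, compounds were tested; SYBR Green I in detergent lysis buffer stained parasite DNA overnight.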

| SMILES | Potency |
| --- | --- |
| CC(=O)Nc1ccccc1 | inactive |
| O=C(/C=C/c1ccccc1)OCc1ccccc1 | inactive |
| c1ccc2[nH]ccc2c1 | inactive |
| NC(N)=NS(=O)(=O)c1ccc(N)cc1 | inactive |
| Cc1ccc(S(=O)(=O)NC(=O)NC2CCCCC2)cc1 | inactive |
| C[C@H]1COc2c(C3(N)CC3)c(F)cc3c(=O)c(C(=O)O)cn1c23 | inactive |
| Cc1c(NC(C)C)c(=O)n(-c2ccccc2)n1C | inactive |
| CCCCCC(N)=O | inactive |
| Cn1c(=O)c2c(ncn2CCO)n(C)c1=O | inactive |
| CC(C)c1cc2c(cc1S(=O)(=O)O)[C@@]1(C)CCC[C@@](C)(C(=O)O)[C@@H]1CC2 | inactive |
| O=C(NCCCN1CCOCC1)c1ccc(Cl)cc1 | inactive |
| COc1ccccc1OC(=O)Oc1ccccc1OC | inactive |
| OCc1ccc(Cl)cc1Cl | inactive |
| CC(=O)Nc1cccc(O)c1 | inactive |
| FC(F)(F)C(Cl)Br (centres undefined) | inactive |
| Cc1c(N(C)C)c(=O)n(-c2ccccc2)n1C | inactive |
| COC(=O)c1cccnc1 | inactive |
| CCN(CC)CC1CCCCN1CC(=O)N1c2ccccc2C(=O)Nc2cccnc21 (centres undefined) | inactive |
| Cc1cccc(Nc2ccccc2C(=O)O)c1C | inactive |

| SMILES | Potency |
| --- | --- |
| COc1ccccc1Oc1c(NS(=O)(=O)c2ccc(C(C)(C)C)cc2)nc(-c2ncccn2)nc1OCCO | inactive |
| CCc1nnc(NS(=O)(=O)c2ccc(N)cc2)s1 | inactive |
| Cc1c(C(=O)NCCO)[n+](=O)c2ccccc2n1[O-] | inactive |
| O=C1c2cccc(O)c2C(=O)c2c(O)cccc21 | inactive |
| CCCCCCCC(=O)OCC(COC(=O)CCCCCCC)OC(=O)CCCCCCC | inactive |
| NNC(=O)CP(=O)(c1ccccc1)c1ccccc1 | inactive |
| Nc1ncnc2c1ncn2[C@@H]1O[C@H](COP(=O)(O)O)[C@@H](O)[C@H]1O | inactive |
| CC1CCc2cc(F)cc3c(=O)c(C(=O)O)cn1c23 (centres undefined) | inactive |
| O=C(O)c1cc(=O)c2ccccc2o1 | inactive |
| C=CCSCC1Nc2cc(Cl)c(S(N)(=O)=O)cc2S(=O)(=O)N1 (centres undefined) | inactive |
| O=C(O)Cc1ccc(CCNS(=O)(=O)c2ccc(Cl)cc2)cc1 | inactive |
| CC[N+](CC)(CC(=O)Nc1c(C)cccc1C)Cc1ccccc1 | inactive |
| O=c1[nH]c(=O)c2ccccc2o1 | inactive |
| O=C(O)c1ccccc1OP(=O)(O)O | inactive |
| O=S1(=O)OC(c2ccc(O)cc2)(c2ccc(O)cc2)c2ccccc21 | inactive |
| COc1ccc(C(=O)N2CCN(CC(=O)N3CCOCC3)CC2)cc1 | inactive |
| OCC(O)CS (centres undefined) | inactive |
| CN1CCN(C(=O)C2CCCCC2)CC1 | inactive |

tested on: PAD; assay: as above; settings: P. falciparum in erythrocytes, SYBR Green DNA, 72 h; series mostly up to 28.7 µM
Outline: as §1

| SMILES | Potency |
| --- | --- |
| CC(=O)Nc1ccccc1 | inactive |
| O=C(/C=C/c1ccccc1)OCc1ccccc1 | inactive |
| c1ccc2[nH]ccc2c1 | inactive |
| NC(N)=NS(=O)(=O)c1ccc(N)cc1 | inactive |
| Cc1ccc(S(=O)(=O)NC(=O)NC2CCCCC2)cc1 | inactive |
| C[C@H]1COc2c(C3(N)CC3)c(F)cc3c(=O)c(C(=O)O)cn1c23 | inactive |
| Cc1c(NC(C)C)c(=O)n(-c2ccccc2)n1C | inactive |
| CCCCCC(N)=O | inactive |
| Cn1c(=O)c2c(ncn2CCO)n(C)c1=O | inactive |
| CC(C)c1cc2c(cc1S(=O)(=O)O)[C@@]1(C)CCC[C@@](C)(C(=O)O)[C@@H]1CC2 | inactive |
| O=C(NCCCN1CCOCC1)c1ccc(Cl)cc1 | inactive |
| COc1ccccc1OC(=O)Oc1ccccc1OC | inactive |
| OCc1ccc(Cl)cc1Cl | inactive |
| CC(=O)Nc1cccc(O)c1 | inactive |
| FC(F)(F)C(Cl)Br (centres undefined) | inactive |
| Cc1c(N(C)C)c(=O)n(-c2ccccc2)n1C | inactive |
| COC(=O)c1cccnc1 | inactive |
| CCN(CC)CC1CCCCN1CC(=O)N1c2ccccc2C(=O)Nc2cccnc21 (centres undefined) | inactive |
| Cc1cccc(Nc2ccccc2C(=O)O)c1C | inactive |

| SMILES | Potency |
| --- | --- |
| COc1ccccc1Oc1c(NS(=O)(=O)c2ccc(C(C)(C)C)cc2)nc(-c2ncccn2)nc1OCCO | inactive |
| CCc1nnc(NS(=O)(=O)c2ccc(N)cc2)s1 | inactive |
| Cc1c(C(=O)NCCO)[n+](=O)c2ccccc2n1[O-] | inactive |
| O=C1c2cccc(O)c2C(=O)c2c(O)cccc21 | inactive |
| CCCCCCCC(=O)OCC(COC(=O)CCCCCCC)OC(=O)CCCCCCC | inactive |
| NNC(=O)CP(=O)(c1ccccc1)c1ccccc1 | inactive |
| Nc1ncnc2c1ncn2[C@@H]1O[C@H](COP(=O)(O)O)[C@@H](O)[C@H]1O | inactive |
| CC1CCc2cc(F)cc3c(=O)c(C(=O)O)cn1c23 (centres undefined) | inactive |
| O=C(O)c1cc(=O)c2ccccc2o1 | inactive |
| C=CCSCC1Nc2cc(Cl)c(S(N)(=O)=O)cc2S(=O)(=O)N1 (centres undefined) | inactive |
| O=C(O)Cc1ccc(CCNS(=O)(=O)c2ccc(Cl)cc2)cc1 | inactive |
| CC[N+](CC)(CC(=O)Nc1c(C)cccc1C)Cc1ccccc1 | inactive |
| O=c1[nH]c(=O)c2ccccc2o1 | inactive |
| O=C(O)c1ccccc1OP(=O)(O)O | inactive |
| O=S1(=O)OC(c2ccc(O)cc2)(c2ccc(O)cc2)c2ccccc21 | inactive |
| COc1ccc(C(=O)N2CCN(CC(=O)N3CCOCC3)CC2)cc1 | inactive |
| OCC(O)CS (centres undefined) | inactive |
| CN1CCN(C(=O)C2CCCCC2)CC1 | inactive |
